This is an account of results in PubChem BioAssay AID1851 (National Center for Advancing Translational Sciences (NCATS), 2009).

Screen size: about 16,000 compounds; about 5,800 (36%) were called active. Another 23% or so got no clear call; they are omitted. Some of the results follow. Values without a mark were called inactive. Calls follow the shape of the dose curve; as a rule, active = well fitted curve in the direction sought with a large enough effect; inconclusive = small, poorly fitted or top-dose-only effect, or effect the other way; inactive = no such curve, though single readings can be large or run the other way.
% is scaled to controls: 0 for no effect and ±100 for the full control effect.

Chain of Cytochrome P450 2C19 (Homo sapiens) (P33261 whole entry, looked up): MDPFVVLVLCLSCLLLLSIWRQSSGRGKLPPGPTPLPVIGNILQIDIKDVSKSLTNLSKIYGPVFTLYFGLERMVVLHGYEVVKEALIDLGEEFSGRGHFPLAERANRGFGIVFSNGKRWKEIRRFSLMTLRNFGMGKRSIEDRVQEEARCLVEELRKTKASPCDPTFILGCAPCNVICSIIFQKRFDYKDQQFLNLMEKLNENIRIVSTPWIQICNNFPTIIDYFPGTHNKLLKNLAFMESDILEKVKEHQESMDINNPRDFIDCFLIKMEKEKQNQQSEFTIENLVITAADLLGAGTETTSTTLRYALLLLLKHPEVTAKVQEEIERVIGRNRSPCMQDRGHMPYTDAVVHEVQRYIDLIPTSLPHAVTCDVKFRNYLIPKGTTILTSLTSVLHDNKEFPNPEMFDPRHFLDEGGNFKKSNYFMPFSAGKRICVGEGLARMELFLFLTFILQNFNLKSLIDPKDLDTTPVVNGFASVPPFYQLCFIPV

This test addresses Cytochrome P450 2C19 (Homo sapiens) (UniProt P33261). The experiment in a line: Cytochrome panel assay with activity outcomes. As to conditions: recombinant CYP, pro-luciferin dealkylation, luminescence, p450-cyp2c19; series mostly up to 57.1 µM.
In the case of `COC(=O)c1cc(=O)[nH]c(=O)[nH]1`, the activity, negative = inhibition is 23% [at 11.4 µM]. As usually defined, the AC50 is the concentration giving half of the maximal activity seen. Turning to `O=C1CCCC=C1[C@@H](O)CCOC(c1ccccc1)(c1ccccc1)c1ccccc1`, the AC50 is 0.251 µM (active). Same read-out and setting: the result for `COc1ccccc1CN1CCCC2(CCN(C(=O)c3ccco3)CC2)C1` reads “inactive”. On to `CCCC(=O)Nc1nnc(SCC(=O)NCc2cccs2)s1`, for which the AC50 was 14.1 µM (active).

Turning to `CCOc1ccc(N(C(C)C(=O)N/N=C(\C)c2cccc(NC(=O)c3ccccc3)c2)S(C)(=O)=O)cc1` (configuration not stated), the AC50 is 3.98 µM (active). Take `O=C(Nc1ccc2nc(-c3ccc(Br)o3)[nH]c2c1)c1ccco1`: the AC50 was 22.4 µM (active). Consider `c1cncc(CNc2ncncc2-c2ccc3c(c2)OCO3)c1`, for which the AC50 was 0.2 µM (active). For the compound `COCCN1C(=O)C(=O)/C(=C(/O)c2cccc(OC)c2)C1c1ccco1` (configuration not stated), the AC50 entry is “inactive”. With `CC(C)C(=O)NC(=S)Nc1ccccc1C(=O)Nc1ccccc1`, the AC50 is 15.8 µM (active). Turning to `COc1ccc(C2=Nc3cccc4cccc(c34)N2)cc1`, the AC50 result is “inactive”.

With `C[C@@H](CNC(N)=O)NC(N)=O`, the activity, negative = inhibition is 25.4% [at 11.4 µM]. For `O=C1c2cccc3c(Nc4ccccc4Cl)c([N+](=O)[O-])cc(c23)C(=O)N1CCO`, the AC50 was 3.98 µM (active). In the case of `CCN(CC)CCOC(=O)C1(C2CCCCC2)CCCCC1`, the AC50 entry was “inactive”. On to `Cc1cc(C)cc(-n2c(C)cc(C=C(C#N)C#N)c2C)c1`, for which the AC50 is 5.62 µM (active). With `O=C(CCc1ccccc1)NCc1cccnc1`, the AC50 was 25.1 µM (active). As for `c1cncc(-c2cc(NCc3cccs3)ncn2)c1`, the AC50 entry is “inactive”. Consider `CCOC(=O)c1sc(NC(=O)CSc2nc(C)cc(C)c2C#N)c(C#N)c1C`, for which the AC50 was 5.62 µM (active). Take `COCC(=O)N1CCC2(CC1)CN(C(c1ccccc1)c1ccccc1)C2`: the AC50 entry was “inactive”.

For `O=C1[C@H]2CCn3c(=O)n(-c4ccccc4)c(=O)n3[C@H]2[C@H](O)[C@H]2O[C@@H]12`, the activity, negative = inhibition is -1.55% [at 11.4 µM]. Turning to `CN1CCN(c2ncc3nc(CCc4ccccc4)c(=O)n(C)c3n2)CC1`, the AC50 entry is “inactive”.

As to `COc1cccc(OC)c1/C(O)=C(\C#N)c1nc2ccccc2[nH]1`, the AC50 is 7.08 µM (active). With `O=C(NCCc1ccc(Cl)cc1)c1ncn[nH]1`, the AC50 entry was “inactive”. On to `CCOC(=O)N1CCN(C(=O)CNS(=O)(=O)c2cccs2)CC1`, for which the AC50 was 8.91 µM (active). On the same count and under the same terms, the result for `COCCCNC(=O)C(=O)N/N=C/c1ccc(OCC(=O)Nc2cccc(Cl)c2C)c(OC)c1` reads 31.6 µM (active). Same read-out and setting: for `C=CCCCCCCCCC(=O)Nc1c[nH]c(=O)[nH]c1=O` the value was “inactive”.

As to `CS(=O)(=O)N1CCC[C@@]2(CCN(c3ccccn3)C2)C1`, the AC50 result is “inactive”. As to `Cc1ccc(S(=O)(=O)N[C@H](C(=O)O)C(C)C)cc1`, the activity, negative = inhibition was 4% [at 11.4 µM]. As to `C#CCCCO/N=C1/[C@H]2O[C@@H]2[C@@H](O)[C@H]2[C@H]1CCn1c(=O)n(C)c(=O)n12`, the activity, negative = inhibition was -3.85% [at 11.4 µM]. For the compound `O=C(NCCC1=CCCCC1)C1CCCN(c2nc3ccccc3o2)C1` (configuration not stated), the AC50 is 2.82 µM (active). For `Cc1cc(C(C)(C)C)cc(C)c1CC1=NCCN1`, the AC50 result is “inactive”. Same read-out and setting: the result for `CCN(Cc1ccccc1)Cc1cccc([N+](=O)[O-])c1` reads 5.62 µM (active). Take `Clc1ccc(-c2nnc(-c3ccco3)o2)cc1`: the AC50 was 20 µM (active). On the same count and under the same terms, the result for `COc1ccc(-c2ccc(C(=S)N3CCN(C(C)=O)CC3)o2)cc1` reads 15.8 µM (active); that for `Nc1ccc(S(=O)(=O)NCc2nccs2)cc1`, 0.0794 µM (active). For `N#Cc1c(N2CCN(C(=O)c3ccccc3Cl)CC2)nc(-c2ccccc2)c2c1CCCC2`, the AC50 was 3.98 µM (active).

Take `Cc1cnc(CNc2ccnc(-c3cccc(NS(C)(=O)=O)c3)n2)cn1`: the AC50 result is “inactive”.

`C[C@]12CC[C@H]3c4ccc(O)cc4CC[C@@H]3[C@H]1C/C(=N/O)[C@H]2O`: the activity, negative = inhibition is 27.1% [at 11.4 µM]. Turning to `CC(=O)Oc1cc(C(C)C)c(OCCN(C)C)cc1C`, the AC50 entry is “inactive”. `Cc1ccc(C)c(C(=O)CN2C(=O)c3ccccc3S2(=O)=O)c1`: the AC50 entry was “inactive”.

`Cc1ccccc1NC(=O)C(C)c1cccc(C(=O)c2ccccc2)c1` (configuration not stated): the AC50 is 1.26 µM (active). Same read-out and setting: the result for `COc1cc(/C=C(\C#N)C(=O)NCC2CCCO2)c([N+](=O)[O-])cc1OC` (configuration not stated) reads 11.2 µM (active). Take `CC1=Nc2ccccc2/C1=C\c1nc(-c2ccc(C(F)(F)F)cc2)oc1O`: the AC50 was 14.1 µM (active).

For the compound `C[N+](C)(CCCOc1ccccc1)c1ccccc1`, the activity, negative = inhibition is -7.56% [at 25.6 µM]. In the case of `Cc1cccc(C)c1-n1c(SCC(=O)NCc2ccco2)nc2ccccc2c1=O`, the concentration at half-maximal activity (AC50) was 4.47 µM (active).

Regarding `CCOc1ccc(OCCOCCN2CCc3ccccc3C2)cc1`, the AC50 was 14.1 µM (active). `COC(=O)CCSc1cc([N+](=O)[O-])cc2c1c(C1OCCS1)nn2-c1ccccc1` (configuration not stated): the AC50 is 25.1 µM (active). Still for that read-out and setting: the result for `CCN(Cc1cc(Cl)cc(C)c1O)Cc1c(O)ccc2ccccc12` reads 1.26 µM (active); that for `CSc1nc2nc3c(c(=O)n2[nH]1)CN(Cc1ccccc1)CC3`, “inactive”. As for `Cc1nc(SCc2cccc(Oc3ccccc3)c2)n[nH]1`, the AC50 was 5.01 µM (active). Consider `Cc1ccc(OCC(=O)N2CCN(c3ccc([N+](=O)[O-])c(N4CCOCC4)c3)CC2)cc1`, for which the AC50 was 14.1 µM (active). Same read-out and setting: the result for `c1ccc(CSCCc2ccncc2)cc1` reads 0.1 µM (active); that for `CC(C)(C)C1CCc2c(C(=O)N/N=C/c3cccs3)csc2C1` (configuration not stated), 6.31 µM (active); that for `Nc1c(C(=O)NCc2ccccc2)sc2nc3c(cc12)C(=O)CCC3`, “inactive”. In the case of `COc1ccccc1CNCC(O)(c1ccc(Cl)cc1)c1ccc(Cl)cc1`, the AC50 was 2.82 µM (active).

As for `COc1cc(/C=N/Nc2snc(SC)c2C#N)cc(OC)c1OC`, the AC50 is 14.1 µM (active).

With `Cc1cc(=O)n2c3ccccc3n(CC(O)CN3CCCCC3)c2c1C#N` (configuration not stated), the AC50 result was “inactive”.

For `O=C1C=C(c2cccs2)CC(c2cccs2)C1n1cnc([N+](=O)[O-])c1` (configuration not stated), the AC50 was 10 µM (active). Regarding `Nc1[nH]nc2nc3ccccc3nc12`, the AC50 was 0.631 µM (active). On to `CC1(C)OC(C(N)=O)C(C(N)=O)O1` (configuration not stated), for which the AC50 result is “inactive”. Take `CC(=O)N[C@@H](CC(=O)O)C(=O)O`: the AC50 result is “inactive”. Take `COC(=O)c1ccccc1N/C=C1\CCc2c(c(C)nn2-c2ccccn2)C1=O`: the AC50 was 1.26 µM (active). With `COc1ccc(NC(=O)CSc2ccc3c4c(cccc24)C(=O)c2ccccc2-3)cc1`, the AC50 was 0.708 µM (active). With `COc1ccccc1-c1nc(NCCN2CCOCC2)c2ccccc2n1`, the AC50 result is “inactive”. `Cc1cccc(OCCCC(=O)Nc2ccccc2C(F)(F)F)c1`: the AC50 was 7.08 µM (active). On the same count and under the same terms, the result for `COc1ccccc1CNc1ncncc1-c1ccc(C(=O)N(C)C)cc1` reads “inactive”; that for `Cc1cc(C)n2nc(SCN3C(=O)c4ccccc4C3=O)nc2n1`, 2.51 µM (active). Same read-out and setting: for `CCn1c2ccccc2c2cc(NS(=O)(=O)c3ccccc3C)ccc21` the value was 0.282 µM (active); for `COc1ccccc1CN1CCCC2(CCN(C(C)=O)CC2)C1`, “inactive”. `CCOC(=O)COc1cc(OCC(=O)OCC)c2c(=O)cc(-c3ccccc3)oc2c1`: the AC50 was 14.1 µM (active). Take `Cc1cc(C)nc(SCCc2cccc[n+]2C)n1`: the activity, negative = inhibition is 66.4% [at 11.4 µM]. As for `CO[C@@H]1COC(=O)C/C=C\[C@H](C)COC(=O)[C@H](C)NC(=O)C/C=C\[C@H]1C`, the activity, negative = inhibition was -28.2% [at 11.4 µM]. `COc1ccc2[nH]cc(CCNc3ncncc3-c3ccccc3Cl)c2c1`: the AC50 is 0.0631 µM (active). In the case of `COc1cccc(Cn2c(=O)c(-c3cccs3)nc3cncnc32)c1`, the AC50 is 5.01 µM (active). As to `CC(C)c1nnc(-c2ccc(Cl)cc2)c(N(C)C)n1`, the AC50 is 2.51 µM (active). For `O=C1c2ccccc2C(Cc2ccncc2)(Cc2ccncc2)c2ccccc21`, the AC50 entry was “inactive”. `N#CCCn1c(=O)c(-c2cc(F)cc(F)c2)nc2cnc(N3CCOCC3)nc21`: the AC50 entry is “inactive”. As for `C=CCN1CCc2c(cc(O)c(O)c2Br)[C@H](c2ccccc2)C1`, the AC50 entry is “inactive”. In the case of `CCCCCN(CCCCC)C(=O)[C@H](CCC(=O)O)NC(=O)c1ccc(Cl)c(Cl)c1`, the AC50 result is “inactive”.

Take `Cc1ccc(NC(=O)N/C=C/c2ccc(Cl)cc2)cc1`: the AC50 result was “inactive”. With `O=C(O)c1ccc(CNCc2ccccc2)cc1`, the activity, negative = inhibition was -4.75% [at 11.4 µM]. For `O=S(=O)(NCc1cc(-c2ccccc2Cl)no1)c1ccccc1`, the AC50 was 0.158 µM (active). Still for that read-out and setting: for `Cc1ccc(NS(=O)(=O)c2cc(C(=O)NCc3ccccn3)ccc2Cl)cc1` the value was 5.01 µM (active). On the same count and under the same terms, the result for `COCc1c(C(N)=O)nnn1-c1nonc1N` reads “inactive”; that for `Cc1noc(C)c1-c1nc(Nc2ccc(F)cc2)c2ccccc2n1`, 3.16 µM (active). For `CC[C@H](Cc1c(I)cc(I)c(N)c1I)C(=O)O`, the AC50 entry was “inactive”.

Regarding `CC1(C)O[C@@H]2O[C@H]([C@H](O)CO/N=C3/[C@H]4O[C@@H]4[C@@H](O)[C@H]4[C@H]3CCn3c(=O)n(-c5ccccc5)c(=O)n34)[C@@H](O)[C@@H]2O1`, the activity, negative = inhibition is -36.7% [at 11.4 µM]. On to `CC(C)(C)N1C(=O)[C@H]2[C@@H]3[C@H](O)[C@H](O)CC(=O)[C@H]3CC[C@H]2C1=O`, for which the activity, negative = inhibition was -4.03% [at 11.4 µM]. For `COc1ccccc1-c1nccc(NCc2ccccc2)n1`, the AC50 was 7.94 µM (active). For the compound `Cc1cc(Cn2cnc3c2C[C@@H](C(=O)O)N(C(=O)C(c2ccccc2)c2ccccc2)C3)ccc1N(C)C`, the AC50 was 1.58 µM (active). Consider `O=C(COc1ccc(Cl)cc1Cl)N/N=C/CCc1ccccc1`, for which the AC50 was 2 µM (active). As to `CS(=O)(=O)c1ccc([C@H](O)[C@H](CO)NC(=O)C(Cl)Cl)cc1`, the AC50 result was “inactive”. Take `COc1cc(NC(=O)Cc2c(C(=O)O)[nH]c3ccccc23)cc(OC)c1OC`: the AC50 result is “inactive”.
